Out of some 52,000 compounds screened, about 1,700 (3.3%) were called active. This is one part of a sample in which actives are shown more often than they occur. Values without a mark were called inactive. Cut-off read from the data, not from the text of the source: active = survival mostly below about 52% (no sharp cut-off); inactive = mostly above about 56%.

The experiment deals with Wild type. Briefly: growth inhibition of S. aureus wild type versus tarO mutant, primary screen, teichoic acid synthesis inhibitors, RN4220, OD600 (AID 463173). The following applies: S. aureus RN4220 wild type/DeltatarO growth, OD600, 18 h, active compounds read low, screened at 18.75 µg/mL (by protocol).
`Cc1ccc(CNC(=O)C2CCN(c3ncnc4c3nc3n4CCCCC3)CC2)cc1`: the survival is 85%.

With `COc1ccc(NC(=S)N(Cc2ccco2)Cc2cc3cc(C)c(C)cc3[nH]c2=O)cc1`, the survival was 103%.

For `Cc1cc(C)c(C#N)c(N2CCN(c3cccc(C)c3C)CC2)n1`, the survival is 109%.

Turning to `CCOc1ccc(NC(=O)CN(c2ccc(Cl)cc2C)S(=O)(=O)c2ccccc2)cc1`, the survival is 77%.

As to `CCc1c(C)nc(SCc2nc(-c3ccccc3)no2)[nH]c1=O`, the survival is 118%.

As for `CC1=C(C(=O)Nc2cccc(C(F)(F)F)c2)C2(CCCCCC2)OC1=O`, the survival is 0% (active).

Take `COc1ccccc1C(=O)Nc1ccc(C(=O)OCc2cc(=O)n3ccsc3n2)cc1`: the survival was 72%.

In the case of `COc1cc(C(=O)OCn2c(=O)oc3ccccc32)cc(OC)c1OC`, the survival was 101%.

Regarding `CCOc1ccc(-c2cc(NC(=O)Nc3ccccc3Cl)c(C(=O)OC)s2)cc1`, the survival is 50%.

Turning to `O=C(NCCNCc1ccccc1)c1ccco1`, the survival is 115%.

`CCC(=O)N1c2ccc(S(=O)(=O)CCC(=O)NCc3cccc(OC)c3)cc2CC1C` (stereo not given): the survival was 82%.

In the case of `COc1ccccc1C(=O)Nc1ccc(-c2nc3ccccc3s2)c(C)c1`, the survival was 82%.

For `CC(C)c1ccc(NC(=O)c2cccc3c2C(=O)N(C2CCCCC2)C3)cc1`, the survival is 1% (active).

On to `Cn1c(=O)c2c(nc(Oc3ccccc3)n2Cc2c(Cl)cccc2Cl)n(C)c1=O`, for which the survival was 73%.

With `Cc1ccccc1Nc1c(-c2cccnc2)nc2ccc(Cl)cn12`, the survival is 81%.

Take `O=C(CSc1ncc(CO)n1Cc1ccccc1)Nc1ccc(C(F)(F)F)cc1`: the survival was 120%.

Take `CCOc1ccc(NC(=O)NCCc2c(C)nn(C)c2C)cc1`: the survival was 60%.

On to `CC(=O)c1cc2c(cc1N/C(=N/S(=O)(=O)c1ccc(Br)cc1)c1ccccc1)OCO2`, for which the survival is 69%.

`COc1cccc(C2C(C(=O)Nc3ccccc3)=C(C)Nc3nc(-c4ccccc4)nn32)c1` (stereo not given): the survival is 76%.

In the case of `CCCn1c2ccccc2c2cnn(CC(=O)NCCc3ccc(C)cc3)c(=O)c21`, the survival was 121%.

As to `O=C1NC(=Nc2ccccc2)S/C1=C\c1ccc(C(=O)O)cc1`, the survival was 113%.

On to `O=C(O)c1cccc(NC(=O)c2cccc(S(=O)(=O)Nc3cccc(F)c3)c2)c1`, for which the survival is 169%.

Regarding `CCOC(=O)c1ccn(-c2nc(-c3cccc(OC)c3)cc(C(F)(F)F)n2)n1`, the survival was 48%.

As to `COC(=O)c1ccc(NC(=O)C(C)N2Cc3ccccc3C2=O)cc1` (stereo not given), the survival is 53%.

Turning to `Cc1cc(C)c2nc(NC(=O)c3ccc(S(=O)(=O)N4CCC(C)CC4)cc3)sc2c1`, the survival was 79%.

For the compound `Cc1nn(-c2ccc(F)cc2)c(-n2cccc2)c1C(=O)NCCCN1CCN(c2cccc(Cl)c2)CC1`, the survival was 110%.

For the compound `CCOc1ccc(OCC)c(NC(=O)c2cnc(SC)nc2-c2ccccc2)c1`, the survival is 0% (active).

Regarding `Cc1ccc(S(=O)(=O)N2CCN(C(=O)CN3CCOCC3)C2C(C)C)cc1` (stereo not given), the survival is 105%.

Take `COc1cc(OC)c(N(C)C(=O)c2cc3c(s2)-c2ccccc2OC3)cc1Cl`: the survival was 73%.

Regarding `O=C(c1nc(-c2ccc(Cl)cc2)n2c1CCCCC2)N1CCN(c2ccccc2F)CC1`, the survival was 68%.

Regarding `CCn1c(=O)c2cc(C(=O)N3CCN(c4cccc(OC)c4)CC3)sc2c2ccccc21`, the survival was 69%.

As to `Cc1ccc(-n2c(SCC(=O)O)nc3sc4c(c3c2=O)CCCC4)cc1`, the survival was 73%.

In the case of `O=C(NCc1ccccc1)c1ccc2nc(CCc3ccccc3)oc2c1`, the survival is -3% (active).

Take `CCC(Cc1ccccc1)NC(=O)Cn1ncc2c3ccccc3n(Cc3ccccc3)c2c1=O` (stereo not given): the survival was 80%.

As for `Cc1cccc(NC(=O)CN2c3ccccc3S(=O)(=O)c3ccccc32)c1C`, the survival was -3% (active).

Regarding `CCOc1cc(-c2nc(-c3ccc(-c4ccc(C)cc4)nc3OC)no2)cc(OCC)c1OCC`, the survival is 56%.

Turning to `COc1cc(NC(=O)CSc2nc3ccccc3nc2Cc2ccccc2OC)cc(OC)c1`, the survival was 66%.

With `COc1ccc(OCCCn2c(=O)oc3ccc(C)cc32)cc1`, the survival is 2% (active).

Regarding `CCc1ccc(S(=O)(=O)c2nnn3c2nc(N(CC)Cc2ccccc2)c2cc(Cl)ccc23)cc1`, the survival was 92%.

Take `Cc1ccc(C)c(N2CCN(S(=O)(=O)c3ccc4oc(=O)c5ncn(C)c5c4c3)CC2)c1`: the survival is 81%.

As for `CCC(=O)Nc1ccc(C(=O)CSc2nnc(-c3ccc(O)cc3)n2CC2CCCO2)cc1` (stereo not given), the survival is 103%.

On to `Cc1nn2c(=O)cc(COC(=O)c3ccc(NC(=O)c4ccc(C(C)(C)C)cc4)cc3)nc2s1`, for which the survival is 74%.

Regarding `CCCCN1C(=O)CN(C2CCCCCC2)C(=O)C1c1ccc(OCCC)c(OC)c1` (stereo not given), the survival is 87%.

Take `COc1ccccc1N1CCN(C(=O)c2cnn(-c3ccc(C)c(C)c3)c2C2CCN(C(=O)OC(C)(C)C)CC2)CC1`: the survival was 99%.

Turning to `Cc1coc2c(C)c3oc(=O)c(CC(=O)NCCc4ccc(Cl)cc4)c(C)c3cc12`, the survival is 99%.

On to `CCC(=O)C1=C(c2ccc(F)cc2)N(C(=O)CC)n2cnnc2S1`, for which the survival was 133%.

With `COc1ccc(C2C(C(N)=O)=C(C)Nc3nc(SCc4ccccc4Cl)nn32)cc1OC` (stereo not given), the survival was 143%.

As to `COc1ccc(CCNC(=O)C(=O)NCC(c2ccc3c(c2)OCO3)N2CCOCC2)cc1` (stereo not given), the survival is 0% (active).

In the case of `Cc1ccc(NC(=O)c2ccc(-c3cccc(Cl)c3C)o2)cc1`, the survival is 1% (active).

For `CC1(c2ccc(Cl)cc2)CC(C)(C)N(C(=O)c2cccc(F)c2)c2ccccc21` (stereo not given), the survival was 7% (active).

Turning to `CCN(C(=O)CSc1nc(-c2ccc(C(C)C)cc2)no1)c1cccc(C)c1`, the survival is 72%.

For the compound `COC(=O)c1ccc(NC(=O)NC(C)c2c(-n3cccc3)sc(C)c2C)cc1` (stereo not given), the survival was 89%.

Consider `CCc1nnc2c3ccccc3nc(Nc3cc(C)cc(C)c3)n12`, for which the survival was 37%.

As for `CCOc1ccc(C(=O)NCCc2sc(-c3ccc(F)cc3)nc2C)cc1`, the survival is 97%.

Regarding `O=C(CN(C1CCCCC1)S(=O)(=O)c1ccccc1)N1CCCCC1`, the survival is 101%.

`O=C(O)c1c(-c2ccccc2)oc2ccc(OCc3c(F)cccc3Cl)cc12`: the survival was 38%.

Turning to `Cc1ccc(C)c(NC(=O)Cn2cnc3nc4c(cc3c2=O)CCCC4)c1`, the survival was 72%.

With `Cc1ccc(C(=O)CC2(O)C(=O)N(CCc3ccccc3)c3ccc(Cl)cc32)cc1` (stereo not given), the survival was 3% (active).

For `CC(C)(C)C(=O)NCCc1nc2ccccc2n1CCCCOc1ccccc1`, the survival was 79%.

As to `O=C(Nc1cccc(C(F)(F)F)c1)C1CCN(S(=O)(=O)c2cccs2)CC1`, the survival was 92%.

On to `COc1cccc(NC(=O)N(Cc2c[nH]c3ccccc23)C2CCCCC2)c1`, for which the survival was 71%.

Consider `O=C(NCc1cccc(F)c1)c1ccc(NC(=O)c2nsc3ccccc23)cc1`, for which the survival is -4% (active).

On to `Brc1ccc(-c2nc(N3CCN(c4ccccc4)CC3)c3ccccc3n2)cc1`, for which the survival was 127%.

Turning to `CCOc1ccccc1Nc1sc(C(=O)c2ccc(Cl)cc2)c(N)c1S(=O)(=O)c1ccccc1`, the survival is 19%.

Take `Cn1c(=O)c2c(nc(NCc3ccccc3)n2Cc2ccccc2)n(C)c1=O`: the survival was 79%.

Turning to `COc1ccc(Cc2nc3ccc(C(=O)NCCc4ccc(OC)c(OC)c4)cc3o2)cc1`, the survival was 68%.

For the compound `Cc1ccc(NC(=O)C(Cc2ccccc2)n2cccc2)c(C)c1` (stereo not given), the survival was 81%.

Turning to `COc1ccccc1OCCSc1nc(-c2ccc(C(C)(C)C)cc2)nc2cc(=O)[nH]n12`, the survival is 22%.

Take `O=C(CSc1nc(-c2ccccc2F)nc2cc(=O)[nH]n12)Nc1cccc(C(F)(F)F)c1`: the survival was 69%.

Take `CCOC(=O)c1cnc2c(ccc3ccccc32)c1Nc1cccc(C(F)(F)F)c1`: the survival is 37%.

In the case of `O=C1c2[nH]nc(-c3ccccc3O)c2C(c2ccc(Cl)cc2)N1CCc1ccccc1` (stereo not given), the survival was 4% (active).

For the compound `COc1ccccc1CCNC(=O)c1cc2c(=O)n3cccc(C)c3nc2n1C`, the survival was 85%.

As to `Cc1ccccc1NCc1nc2ccccc2n1CCOc1ccccc1`, the survival is -20% (active).

With `CC1CCC(Nc2nc3c(-c4ccc(Cl)cc4)nnn3c3ccccc23)CC1` (stereo not given), the survival is 25%.

As for `O=C(CSc1nc(=O)[nH]c2c1CCCC2)NCc1ccccc1Cl`, the survival is 135%.

Turning to `CCOC(=O)c1ccc(N2C(=O)c3n[nH]c(-c4cccs4)c3C2c2ccc(C)cc2)cc1` (stereo not given), the survival was 66%.

Regarding `Cc1ccc(C)c(N2CCN(CCCNC(=O)Nc3ccc(Cl)cc3)CC2)c1`, the survival is -6% (active).

In the case of `COc1ccccc1NC(=O)C1=C(C)Nc2c(C(=O)Nc3cccc(C)c3)cnn2C1c1ccccc1Cl` (stereo not given), the survival was -6% (active).

On to `CCC(=O)N1CCN(C(=O)CC)C1c1ccccc1`, for which the survival was 99%.

Consider `CCOc1ccc(CNC(=O)c2ccccc2NC(=O)c2nsc3ccccc23)cc1`, for which the survival was -6% (active).

With `CC(=O)Nc1ccc(NC(=O)Cn2c(=O)ccc3cc(S(=O)(=O)N4CCC(C)CC4)ccc32)cc1`, the survival was 91%.

For the compound `COc1ccccc1-c1c(C)nn2c(N3CCN(c4ccccc4)CC3)cc(C)nc12`, the survival was 70%.

On to `CC(=O)Nc1ccc(NC(=O)CCS(=O)(=O)c2ccc3c(c2)CC(=O)N3C)cc1`, for which the survival is 66%.

Consider `CN(C)c1ccc(-c2nc(-c3cccs3)c(-c3cccs3)[nH]2)cc1`, for which the survival was 65%.

On to `Cc1ccc2c(c1)c1c3n2CCN(C(=O)CN2CCN(C(=O)c4ccco4)CC2)C3CCC1` (stereo not given), for which the survival was 126%.

Take `Cc1ccc(Cn2c(=O)n(Cc3ccccc3Cl)c(=O)c3ccccc32)cc1`: the survival was 56%.

For `COc1ccc(C2C=C(c3ccc(Cl)cc3)Nc3nc(-c4ccc(Cl)cc4)nn32)cc1` (stereo not given), the survival was 88%.

With `Cc1cc(C)cc(Nc2nc3cc(Cl)c(Cl)cc3nc2-n2nc(C)cc2C)c1`, the survival was 81%.

Turning to `Cc1ccc(N2CCN(Cc3nnc(-c4ccccc4F)o3)CC2)c(C)c1`, the survival was 15% (active).

Consider `CCN1CCC(N(Cc2ccc(F)cc2)C(=O)Nc2cc(Cl)ccc2C(=O)OC)CC1`, for which the survival is 80%.

In the case of `CCC(C(=O)Nc1cccc(C#N)c1)n1nc(-c2ccccc2)ccc1=O` (stereo not given), the survival is 79%.

As for `Cc1ccc(N(CC(=O)Nc2ccc(Cl)cc2)S(=O)(=O)c2cccc3nonc23)cc1`, the survival is 125%.

With `COc1ccc(Cn2c(CNS(=O)(=O)c3ccc4c(c3)CCCC4)nc3cccnc32)cc1`, the survival was 133%.

Consider `COc1cccc(OCc2nc3ccccc3n2Cc2ccccc2C)c1`, for which the survival was 87%.

Consider `COCCN1C(=O)c2[nH]nc(-c3ccccc3O)c2C1c1ccc(Cl)c(Cl)c1` (stereo not given), for which the survival is 3% (active).
